Results on 84 compounds are retold here after PubChem BioAssay AID720504 (National Center for Advancing Translational Sciences (NCATS), 2013).

About 10,000 (2.8%) of roughly 360,000 compounds were called active. About 4% were inconclusive and are not listed. Calls follow the shape of the dose curve; as a rule, active = well fitted inhibition curve with a large enough effect; inconclusive = small, poorly fitted or top-dose-only effect; inactive = flat fitted curve, though single readings scatter. Only a selection was taken, and actives are over-represented in it overall.
% is scaled to controls: 0 for no effect and ±100 for the full control effect; potency is read from the fitted curve at half-maximal effect.

In the experiment the target is Serine/threonine-protein kinase PLK1 (Homo sapiens) (UniProt P53350). Nature of the experiment: qHTS for Inhibitors of PLK1-PDB (polo-like kinase 1 - polo-box domain): Primary Screen. Also: nearly all actives have a fitted effect of over 65% in size. As to max response, negative = inhibition: series mostly up to about 57 µM. Particulars: Plk1 PBD binding of FITC phosphopeptide, fluorescence polarization. A general note: Quantitative high-throughput screening tests each substance at several concentrations.
Chain of Serine/threonine-protein kinase PLK1 (Homo sapiens) (P53350 whole entry, looked up, the tested form may be a part): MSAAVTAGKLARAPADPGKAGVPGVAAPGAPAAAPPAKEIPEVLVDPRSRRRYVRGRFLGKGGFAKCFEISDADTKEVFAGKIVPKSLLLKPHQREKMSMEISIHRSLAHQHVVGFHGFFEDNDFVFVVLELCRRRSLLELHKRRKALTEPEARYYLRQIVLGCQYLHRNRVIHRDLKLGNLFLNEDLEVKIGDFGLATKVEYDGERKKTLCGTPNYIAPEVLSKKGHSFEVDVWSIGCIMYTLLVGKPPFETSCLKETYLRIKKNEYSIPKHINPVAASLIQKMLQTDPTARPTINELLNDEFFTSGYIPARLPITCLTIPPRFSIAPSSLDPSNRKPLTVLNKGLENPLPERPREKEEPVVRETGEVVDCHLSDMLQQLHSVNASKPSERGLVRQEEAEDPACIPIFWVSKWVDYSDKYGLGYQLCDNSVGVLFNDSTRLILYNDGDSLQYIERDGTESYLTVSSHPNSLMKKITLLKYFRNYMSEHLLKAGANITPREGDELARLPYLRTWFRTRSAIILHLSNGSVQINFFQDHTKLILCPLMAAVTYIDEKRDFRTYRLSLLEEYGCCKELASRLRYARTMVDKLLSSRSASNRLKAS
As for `CS(=O)(=O)c1ccc(Cl)c(NC(=O)COC(=O)c2ncc(Cl)c(Cl)c2Cl)c1`, the max response, negative = inhibition was -10.8% (inactive).
In the case of `CCOC(=O)[C@]12CCC=C1N(Cc1ccco1)C(=O)[C@H](CC(=O)N1CCSCC1)C2`, the max response, negative = inhibition is -15.1% (inactive).
In the case of `O=C(C[n+]1ccccc1)N/N=C/c1ccc(O)cc1`, the Potency was 26.7 µM (active).
For `Cc1cc(C)nc(N(C#N)CC(=O)Nc2ccccc2)n1`, the max response, negative = inhibition was -10.2% (inactive).
`CCOC(=O)C1=C(C)Nc2sc(C(=O)c3ccc(Br)cc3)c(N)c2C1c1ccc(C(=O)OC)cc1` (centres undefined): the max response, negative = inhibition is 3.24% (inactive).
Take `COc1ccc(S(=O)(=O)N2CCCCC2)cc1C(=O)NC1CCS(=O)(=O)C1` (centres undefined): the max response, negative = inhibition was 5.08% (inactive).
As for `CCN(CC)S(=O)(=O)c1ccc(NC(=O)c2cnc(C)cn2)cc1`, the max response, negative = inhibition was 1.21% (inactive).
`Cc1ccc(S(=O)(=O)N2CCN(CC(=O)N/N=C/c3ccc(Br)s3)CC2)cc1`: the max response, negative = inhibition was -1.96% (inactive).
On to `CCCC(=O)N1CCC1(C)C(=O)NCc1ccc(C(C)C)cc1` (centres undefined), for which the max response, negative = inhibition was -11.6% (inactive).
As to `Cc1cc(Br)ccc1SCC(=O)OCC(=O)NCc1ccc2c(c1)OCO2`, the Potency was 29.9 µM (active).
Take `Cc1ccc2c(c1)C(c1ccccc1)N(C(=O)c1ccc(S(=O)(=O)N3CCOCC3)cc1)CC(=O)N2` (centres undefined): the Potency was 23.8 µM (active).
On to `COc1cc(/C=C2/C(=O)NN(c3ccc(F)cc3)C2=O)cc([N+](=O)[O-])c1O`, for which the max response, negative = inhibition was -17.7% (inactive).
As to `Cc1nn(Cc2ccccc2)c(Cl)c1C(=O)OC1CCOC1=O` (centres undefined), the Potency was 21.2 µM (active).
With `COC(=O)[C@@]12C[C@@H](CC(=O)NCc3cccc(C(F)(F)F)c3)C(=O)N(Cc3ccco3)C1=CCC(C)(C)C2`, the max response, negative = inhibition is -2.23% (inactive).
As for `Cc1ccc(CS(=O)(=O)c2ncc(Cl)c(C(=O)Nc3nnc(C)s3)n2)cc1`, the max response, negative = inhibition is -16.3% (inactive).
As to `CS(=O)(=O)N1CCCCC1c1cc(C(=O)NCc2ccccc2)no1` (centres undefined), the max response, negative = inhibition was -4.51% (inactive).
With `O=C(/C=C/[C@H]1O[C@@H](n2cnc3c(NC(=O)c4ccccc4)ncnc32)[C@H](O)[C@@H]1O)NCc1ccccc1`, the max response, negative = inhibition was -4.8% (inactive).
`CCNC(=O)c1cc2c(c(-c3cccc(-c4cncnc4)c3)n1)[C@H](CCO)N(C(C)=O)C2`: the max response, negative = inhibition was -4.29% (inactive).
On the same count and under the same terms, the value for `Cc1cc2c3ccccc3[nH]c(=O)n2n1` was -0.899% (inactive).
For the compound `C=CCOc1c(Br)cc(/C=N\n2nnnc2N)cc1OC`, the max response, negative = inhibition is -13.9% (inactive).
As to `COc1ccc(C(C(=O)NC(C)(C)C)N(Cc2ccc(F)cc2)C(=O)CCC(=O)Nc2cc(C)on2)cc1` (centres undefined), the max response, negative = inhibition is -11.5% (inactive).
Still for that read-out and setting: the result for `COc1cccc(-n2c(=S)sc3c(=O)n(-c4ccccc4OC)c(SCC4OCCO4)nc32)c1` reads 4.69% (inactive).
Regarding `Cc1ccc(-n2c(SCC(=O)Nc3ccc4c(c3)OCO4)nnc2-c2ccoc2C)cc1`, the Potency is 23.8 µM (active).
For `O=C(NNS(=O)(=O)Cc1ccccc1)c1ccc([N+](=O)[O-])cc1`, the max response, negative = inhibition was -14.2% (inactive).
Take `CCCN(CCC)C(=O)C1c2ccccc2Oc2ccccc21`: the max response, negative = inhibition is -4.59% (inactive).
Regarding `CCCCN1CC(C)(C)[C@H](CC(=O)Nc2ccc(Br)cc2)C1=O`, the max response, negative = inhibition was 2.01% (inactive).
On to `COC(=O)c1ccc(N2CCOCC2)c(NC(=O)c2ccc3c(c2)OCCO3)c1`, for which the max response, negative = inhibition is 0.435% (inactive).
Regarding `CCn1c(CSc2ncccn2)nnc1SCC(=O)N1c2ccccc2CC1C` (centres undefined), the max response, negative = inhibition is -13% (inactive).
Same read-out and setting: the result for `O=C1Nc2ccccc2NC(c2ccc3c(c2)OCO3)=C1N(Cc1ccc(F)cc1)C(=O)c1ccco1` reads -4.45% (inactive).
For the compound `COc1ccc(OC)c(CN2C(=O)CCC2(C)c2nnnn2Cc2ccccc2)c1` (centres undefined), the max response, negative = inhibition is -0.666% (inactive).
Take `COc1cc(/C=C/C(=O)OCC(=O)N2CCOCC2)ccc1OCC#N`: the Potency was 26.7 µM (active).
Regarding `C=CS(=O)c1sc(Cl)c(N2CCOCC2)c1[N+](=O)[O-]` (centres undefined), the Potency was 1.34 µM (active).
`COC(=O)c1ccc2c(c1)S(=O)(=O)NC2C` (centres undefined): the max response, negative = inhibition is -7.33% (inactive).
On to `CN1C(=O)C(CC(=O)Nc2ccccc2)S/C1=N/c1nccs1` (centres undefined), for which the Potency is 26.7 µM (active).
With `CCCCn1c(SCC(=O)N2CCOCC2)nc2c1c(=O)n(C)c(=O)n2C`, the max response, negative = inhibition is -13.8% (inactive).
For `O=C(CC[C@H]1O[C@@H](n2ccc(=O)[nH]c2=O)[C@H](O)[C@@H]1O)N[C@H](Cc1ccccc1)C(=O)NCc1ccco1`, the max response, negative = inhibition is -11.9% (inactive).
Same read-out and setting: the value for `COC(=O)c1ccc2nc(C3CCCCC3)c(Cc3cccc(F)c3)n2c1` was -6.81% (inactive).
The same measure, in the same setting: the value for `CCOc1cc(C)ccc1OCc1nnc(SCC(=O)Nc2cccc(C(=O)O)c2)n1-c1ccccc1` was -7.97% (inactive).
Still for that read-out and setting: the result for `COc1cncc(-c2cnc3sc(NCCc4ccccn4)nn23)c1` reads -12.3% (inactive); that for `Cc1ccc(C(=O)N/C(=C\c2ccc(F)cc2)C(=O)NCCN2CCOCC2)cc1`, -16.1% (inactive).
On to `CCOc1ccc(Cn2c(SCCCCC#N)nc3c2c(=O)n(C)c(=O)n3C)cc1OCC`, for which the Potency was 18.9 µM (active).
`Cc1nc2c(OCc3cccc(Cl)c3)cccn2c1N(C)CC1CC1`: the max response, negative = inhibition was -10.4% (inactive).
Turning to `COc1ccc(Cl)cc1-n1c(=S)sc2c(=O)n(-c3ccc(F)cc3)c(SCC(=O)O)nc21`, the Potency was 23.8 µM (active).
For `Cc1ccc(-c2ccc(/C=C(\C#N)C(N)=S)o2)c([N+](=O)[O-])c1`, the Potency was 26.7 µM (active).
As for `C[C@@H]1CN([C@@H](C)CO)C(=O)c2cc(NS(C)(=O)=O)ccc2O[C@@H](C)CCCCO[C@H]1CN(C)C(=O)Nc1ccc2c(c1)OCO2`, the max response, negative = inhibition was -18.5% (inactive).
In the case of `CC(=O)NN=C(C)c1ccc(NC(=O)C2CC2)cc1`, the max response, negative = inhibition was -11.2% (inactive).
Same read-out and setting: the result for `Cc1nn(CC(=O)N2CCCCC2)c(=O)c2nn(-c3ccccc3)c(C)c12` reads -14.5% (inactive).
For the compound `COc1cc(/C=N\Nc2nc(-c3cccs3)c(NC(C)=O)s2)ccc1O`, the Potency is 26.7 µM (active).
Consider `NC(Cc1ccccc1)c1csc(Nc2cc(Oc3ccccc3)ncn2)n1` (centres undefined), for which the max response, negative = inhibition was -8.4% (inactive).
Regarding `O=C1[C@H]2[C@@H](c3ccc(C(F)(F)F)cc3)N[C@]3(CCCN(Cc4ccc(Cl)cc4)C3=O)[C@H]2C(=O)N1Cc1ccccc1`, the max response, negative = inhibition is -4.13% (inactive).
In the case of `CCN(CC)S(=O)(=O)c1cccc(-c2n[nH]c(=S)n2/N=C/c2ccc(C(=O)OC)cc2)c1`, the Potency is 10.6 µM (active).
`CC1CCN(C(=S)NC(=O)c2ccccc2Br)CC1`: the max response, negative = inhibition was -2.34% (inactive).
In the case of `O=C(Oc1ccc(Br)cc1C(=S)N1CCOCC1)c1cccc([N+](=O)[O-])c1`, the Potency is 11.9 µM (active).
As for `Nc1ccc2nn(-c3ccc(Cl)cc3)nc2c1`, the max response, negative = inhibition was -7.93% (inactive).
For `COCCNC(=O)C1(C)CCCN(Cc2cccc(F)c2)C1` (centres undefined), the max response, negative = inhibition was -4.61% (inactive).
Regarding `CCOC(=O)CSc1nc(C)c(Oc2ccc(Cl)cc2Cl)c(=O)[nH]1`, the max response, negative = inhibition is -19.2% (inactive).
Still for that read-out and setting: the result for `O=C(CSc1n[nH]c(-c2cccnc2)n1)Nc1ccnc2ccccc12` reads -8.72% (inactive); that for `COCCCNC(=O)c1ccc(-c2c(C)noc2C)c2ccoc12`, -2.73% (inactive).
On the same count and under the same terms, the value for `COc1ccc(-n2c(C)cc(C(=O)COC(=O)c3cc(OC)c(OC)cc3NC(=O)c3cccs3)c2C)cc1` was -3.08% (inactive).
With `Cc1ccc(CC2(C)C(=O)Nc3ccc(OC(F)(F)F)cc32)cc1` (centres undefined), the max response, negative = inhibition is 0.395% (inactive).
Consider `CNc1cnc(-c2cc(OC)c(OC)c(OC)c2)cn1`, for which the max response, negative = inhibition is -14% (inactive).
Same read-out and setting: the value for `CCC(C(=O)Nc1c(C)cccc1C)n1c(-c2cc(C)cs2)nc2ccccc21` (centres undefined) was -9.18% (inactive).
Consider `N#Cc1c(C(F)(F)F)cc(-c2ccc(Cl)cc2)nc1SCC(=O)O`, for which the max response, negative = inhibition is -8.73% (inactive).
As to `COc1ccc(CNC(=O)CN2C(=O)c3ccccc3S2(=O)=O)cc1`, the Potency was 26.7 µM (active).
Consider `CCCCN1C(=O)C(CC(=O)NC(c2ccccc2)c2ccccc2)CC(C(=O)N2CCOCC2)=C1C` (centres undefined), for which the max response, negative = inhibition was -4.16% (inactive).
Consider `Oc1cccc2ccc(/C=C/c3ccc(Br)s3)nc12`, for which the max response, negative = inhibition was -8.23% (inactive).
On to `COc1ccc(S(=O)(=O)N2CCCCC2c2cc(C(=O)NCc3ccc(F)cc3)no2)cc1` (centres undefined), for which the max response, negative = inhibition was 4.51% (inactive).
In the case of `O=C(Nc1ccc(S(=O)(=O)N2CCCCC2)cc1)C1CC(=O)N(c2ccc(F)cc2)C1` (centres undefined), the max response, negative = inhibition was -7.84% (inactive).
Take `CCOc1ccc(-n2c(N)c(C(=O)NCC3CCCO3)sc2=S)cc1` (centres undefined): the Potency is 23.8 µM (active).
Turning to `O=C(Nc1cccc2cccnc12)c1ccc2sc([C@H]3C[C@H](O)[C@@H](CO)O3)nc2c1`, the max response, negative = inhibition was 3.77% (inactive).
Turning to `O=C(Oc1ccc([N+](=O)[O-])cc1)c1ccc2ccccc2n1`, the max response, negative = inhibition was -21.6% (inactive).
For `CN(C)CCn1c(=S)[nH]c2ccc(Cl)cc2c1=O`, the max response, negative = inhibition was -5.51% (inactive).
As for `CNc1cncc(-c2cccc(C(=O)N3CCOCC3)c2)n1`, the max response, negative = inhibition was -3.85% (inactive).
On to `CCc1ccc(/C=N/NC(=O)c2ccc(OC3CCCC3)cc2)s1`, for which the Potency is 11.9 µM (active).
As to `Cc1cccc(N2CCN(C(=O)c3ccccc3NC(=O)C3CCCCC3C(=O)O)CC2)c1` (centres undefined), the max response, negative = inhibition is -5.42% (inactive).
For the compound `Cc1ccc2cccc([N+](=O)[O-])c2n1`, the max response, negative = inhibition is 2.99% (inactive).
For `COc1ccc(C(O)C(O)(C(=O)OC(C)C)c2ccc(C)cc2)cc1` (centres undefined), the max response, negative = inhibition was -13.4% (inactive).
Take `COc1ccc(C(=O)N2CCCCC2C(=O)Nc2ccc(-n3nc(C)cc3C)cc2)o1` (centres undefined): the Potency is 23.8 µM (active).
As for `COc1ccccc1-n1c(=S)[nH]c2c(sc(=S)n2-c2ccc(C)cc2C)c1=O`, the Potency is 6.7 µM (active).
As to `COc1ccc(-c2ccc(C(=O)NCCN3CCOCC3)c3occc23)c(C)c1`, the max response, negative = inhibition is -10.9% (inactive).
Same read-out and setting: the value for `COc1cccc(CN(C)C(=O)CC[C@H]2O[C@@H](n3cnc4c(NC(=O)c5ccccc5)ncnc43)[C@H](O)[C@@H]2O)c1` was -1.63% (inactive).
The same measure, in the same setting: the value for `O=C(c1cc(C2CCCCN2S(=O)(=O)c2ccccc2)on1)N1CCOCC1` (centres undefined) was 3.83% (inactive); that for `O=C(Cn1ncc(N2CCCC2)c(Br)c1=O)c1ccc(Cl)cc1` was -7.29% (inactive).
Take `COc1ccc(C(c2nnnn2C2CCCC2)N2CCN(C/C=C/c3ccccc3)CC2)cc1` (centres undefined): the max response, negative = inhibition is -9.92% (inactive).
